S1P4 agonist = S1P4 receptor agonists, primary screen, cell-based; activation, % at 4.98 µM; S1P4-expressing cell line, agonist reporter assay; actives 0.35% (n = 220,000); in the data active = activation above about 11%;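 note: 0% = DMSO vehicle and 100% = reference agonist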
S1P4 antagonist = S1P4 receptor antagonists, primary screen, cell-based | Sphingosine 1-phosphate receptor 4 (Homo sapiens), O95977 | S1P4-expressing cells, antagonist mode, reporter read-out | inhibition, % at 4.98 µM | actives 0.26% (n = 220,000) | AID 1510, 2009; in the data active = inhibition above about 29%;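 note: 0% = wells stimulated with agonist and 100% = vehicle wells without agonist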
S1P3 antagonist = S1P3 receptor antagonists, primary screen, cell-based. Sphingosine 1-phosphate receptor 3 (Homo sapiens), Q99500. CHO S1P3 NFAT-BLA reporter, FRET fluorescence, antagonist mode. inhibition, % at 4.98 µM. actives 0.27% (n = 170,000). AID 485, 2006;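 active = inhibition above the plate cutoff, the mean inhibition of test wells on that plate plus 3 SD, cut at about 28% in these data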;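 note: cells challenged with S1P at its EC80 of 0.8 µM; blue over green emission ratio from cleaved BLA substrate after 4 h stimulation; 0% = S1P-stimulated wells and 100% = unstimulated DMSO-only wells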
Target sequence (Q99500 whole entry, looked up): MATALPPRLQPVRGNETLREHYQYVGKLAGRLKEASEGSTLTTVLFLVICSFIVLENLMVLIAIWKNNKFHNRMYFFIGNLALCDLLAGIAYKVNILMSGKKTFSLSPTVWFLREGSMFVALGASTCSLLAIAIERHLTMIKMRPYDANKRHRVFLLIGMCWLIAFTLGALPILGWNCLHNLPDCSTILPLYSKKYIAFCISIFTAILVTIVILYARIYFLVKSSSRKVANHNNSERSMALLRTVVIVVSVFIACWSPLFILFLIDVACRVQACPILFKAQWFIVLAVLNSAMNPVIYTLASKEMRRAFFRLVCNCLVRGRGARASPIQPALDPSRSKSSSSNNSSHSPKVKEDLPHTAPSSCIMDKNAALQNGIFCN
GALR2 agonist = GALR2 receptor agonists, primary screen, cell-based; GALR2-expressing cells, agonist activation read-out; activation, % (concentration not given with the values); actives 0.48% (n = 140,000); in the data active = activation above about 5%, passing the limit was not always enough;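 note: 0% = vehicle buffer wells and 100% = reference agonist at full effect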
GALR2 antag = GALR2 antagonists in receptor-expressing cells, primary screen; actives 0.39% (n = 140,000); Galanin receptor type 2 (Homo sapiens), O43603; antagonist mode; AID 828, 2007; inhibition, % at 4 µM; in the data active = inhibition above about 27%;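 note: cells stimulated with galanin 1-16 at roughly its EC80; 0% = agonist challenge control and 100% = basal control without agonist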
S1P4 agonist cf = S1P4 receptor agonists, retest, confirmation, cell-based, high throughput; shares compounds with S1P4 agonist; S1P4 agonist cell-based reporter assay; activation, % at 4.98 µM; actives 7% (n = 740); AID 1523, 2009; in the data active = activation above about 12%;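 note: 0% = vehicle and 100% = full reference agonist response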
S1P1 agonist = S1P1 receptor agonists, human, counter-screen for S1P4 agonist project, cell-based; shares compounds with S1P4 agonist; S1P1 agonist cell-based assay, activation; activation, % at 4.98 µM; actives 4% (n = 740); AID 1563, 2009; in the data active = activation above about 21%;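 note: 0% = vehicle wells and 100% = reference agonist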
Target sequence (P21453 whole entry, looked up): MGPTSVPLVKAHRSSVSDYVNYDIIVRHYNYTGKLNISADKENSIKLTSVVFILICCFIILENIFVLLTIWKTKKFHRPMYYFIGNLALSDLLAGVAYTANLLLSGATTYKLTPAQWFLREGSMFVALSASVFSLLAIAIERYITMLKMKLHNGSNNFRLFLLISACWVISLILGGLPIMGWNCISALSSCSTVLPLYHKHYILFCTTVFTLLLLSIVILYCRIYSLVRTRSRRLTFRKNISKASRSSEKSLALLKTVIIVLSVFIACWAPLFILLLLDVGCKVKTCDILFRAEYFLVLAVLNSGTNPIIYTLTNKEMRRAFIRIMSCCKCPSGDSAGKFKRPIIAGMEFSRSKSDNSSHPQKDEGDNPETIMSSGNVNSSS
* = called active by the depositor; . = no result shown. A selection: hits, their analogues and other compounds. The true share with any hit is near 1.3%.

SMILES | S1P4 agonist | S1P4 antagonist | S1P3 antagonist | GALR2 agonist | GALR2 antag | S1P4 agonist cf | S1P1 agonist
CCOc1ccc(-n2c(SCC(=O)Nc3nccs3)nnc2-c2ccoc2C)cc1 | -0.4 | 4.7 | -8.8 | . | . | . | .
Cc1cc(Oc2ccc(=O)n(C)n2)nc(SCCOc2ccccc2)n1 | -0.4 | 3.4 | -9.1 | . | . | . | .
Cc1cc(C)cc(NC(=O)/C=C/c2ccc([N+](=O)[O-])s2)c1 | 0.5 | 1.8 | -1.7 | -0.2 | 26.5 | . | .
O=C(NC1CCCCC1)C(c1ccccn1)N(C(=O)c1csnn1)C1CC1 (stereo not drawn) | 1.1 | 9.5 | -20.4 | . | . | . | .
CC(/C=N/N1CCN(c2ccccn2)CC1)=C\c1ccccc1 | 11.3* | -1.2 | 14.1 | -1.9 | -4.2 | -0.1 | 1.6
CS(=O)(=O)N1CCc2cc(C(=O)N3CCOCC3)ccc21 | 26.9* | 1.6 | -6.8 | -3.0 | 1.3 | -1.6 | -3.5
OCCOCCNc1ncnc2c1cnn2-c1ccc(Cl)cc1 | 67.8* | 10.1 | . | -1.8 | -13.7 | 0.2 | 7.8
CCN(Cc1cc2ccccc2[nH]c1=O)C(=O)c1cccc([N+](=O)[O-])c1 | 0.6 | 0.6 | 21.8 | . | . | . | .
CCCN(Cc1nnc(-c2ccccc2Cl)o1)C(=O)c1cc([N+](=O)[O-])cc([N+](=O)[O-])c1 | 18.8* | -9.7 | 3.0 | . | . | -1.6 | -5.8
COc1cc(NC(=O)C2CCCN(S(=O)(=O)c3ccc4c(c3)oc(=O)n4C)C2)cc(OC)c1 (stereo not drawn) | 1.4 | -2.0 | . | -3.7 | -3.8 | . | .
Cc1ccc2nc3c(cc(C#N)c(=O)n3-c3nccs3)c(=O)n2c1 | 31.4* | -40.1 | -71.9 | 26.6* | -21.7 | 14.5* | 23.6*
CCOc1ccc(NC(=O)CCn2c(=O)[nH]c3ccsc3c2=O)cc1 | 24.1* | -3.5 | . | -3.3 | 1.5 | -1.2 | -3.8
CCc1ccc(/C=C2\Oc3ccc(C(=O)OC)cc3C2=O)cc1 | 1.9 | -19.0 | 11.3 | -1.1 | -2.8 | . | .
Nc1ccc(NC(=O)c2ccco2)c(Cl)c1 | 0.7 | -8.5 | -4.8 | . | . | . | .
CCOc1ccccc1-n1c(SCC(=O)Nc2nccs2)nnc1-c1ccoc1C | 19.4* | 4.2 | -25.4 | -1.1 | -0.5 | -1.8 | 4.3
Cc1nc2ccccc2n1CCc1nc2c3ccccc3nc(SCC#N)n2n1 | 2.1 | -18.3 | . | 2.9 | -0.1 | . | .
COc1ccc(-c2noc(CCC(=O)NC3CCCCC3)n2)cc1OC | -1.7 | -3.5 | 13.2 | -3.2 | 4.5 | . | .
NS(=O)(=O)c1ccc(CCNC(=S)Nc2ccccc2)cc1 | 1.3 | 9.6 | -23.7 | -1.9 | 8.1 | . | .
CCCOc1ccc(/C=N/Nc2ccc(C(=O)O)cc2)c(OCCC)c1 | 11.7* | 13.0 | -5.2 | . | . | -1.4 | -1.7
CCOC(=O)C1(Cc2ccc(Cl)cc2)CCN(C(=O)CCc2ccncc2)CC1 | 18.7* | -2.7 | -2.8 | . | . | -1.0 | -0.5
O=S(=O)(c1ccccc1Oc1ccc(Cl)cc1Cl)N1CCCCC1 | 1.9 | 1.8 | -2.8 | . | . | . | .
COc1ccc2nc(NC3=NC(C(=O)Nc4ccc(C)cc4)CC(=O)N3)nc(C)c2c1 (stereo not drawn) | 37.7* | -14.5 | -14.0 | -0.9 | -8.6 | -1.4 | -2.0
CC1C2=C(CC(C)(C)CC2=O)NC2=C1C(=O)CC(C)(C)C2 | 17.7* | -4.5 | -8.8 | . | . | 7.5 | 7.6
CC(C)(C)NC(=O)CN1CCN(C(=O)CCl)CC1 | 0.8 | -10.2 | 1.0 | . | . | . | .
COc1cc(C)nc(Nc2nc(C)c(C(C)=O)s2)n1 | 12.4* | -15.7 | . | 0.1 | -8.0 | -2.8 | -0.1
SMILES | S1P4 agonist | S1P4 antagonist | S1P3 antagonist | GALR2 agonist | GALR2 antag | S1P4 agonist cf | S1P1 agonist
COc1ccc(CCC(=O)N2CCCSC2=Nc2ccc(C(C)=O)cc2)cc1 | 23.5* | -5.3 | -8.8 | -0.9 | 0.8 | 1.0 | -0.6
O=S(=O)(Cc1ccccc1)N1CCCc2ccccc21 | 1.9 | -15.5 | -16.1 | . | . | . | .
Cc1cc(C)c(S(=O)(=O)NCCc2ccccc2)c(C)c1 | 20.7* | -8.7 | 5.8 | . | . | -1.1 | -6.8
O=C(Nc1c2c(nn1-c1ccccc1)CSC2)c1ccc(N2C(=O)CCC2=O)cc1 | 3.1 | -8.6 | -7.7 | . | . | . | .
CCOc1ccc(NC(=O)Nc2cccn(Cc3ccccc3)c2=O)cc1 | 38.0* | -10.0 | 9.2 | . | . | -0.9 | -0.2
Cc1ccc(Nc2c(-c3ccc(C)o3)nc3ncccn23)cc1 | 11.0* | 2.5 | -0.1 | . | . | -0.7 | 1.5
CCCCOc1ccccc1C1C(C(=O)OC)=CN(CC)C=C1C(=O)OC | 11.6* | -2.9 | -53.3 | 15.7* | -6.7 | 3.4 | 12.7
CCC(C)(C(=O)NC1CCCCC1)N(Cc1cccs1)C(=O)c1ccccn1 (stereo not drawn) | 44.7* | 3.5 | -5.2 | . | . | -1.8 | -1.1
Cc1cc(/C=c2\sc3nc4ccccc4n3c2=O)c(C)n1-c1ccc(C(=O)O)cc1 | 0.1 | -10.4 | 0.7 | . | . | . | .
Cc1ccc(CN2CCN(Cc3cn[nH]c3-c3cccc(F)c3)CC2CCO)o1 (stereo not drawn) | 15.1* | -0.6 | -5.6 | . | . | -1.4 | -4.6
CCC(=O)N/C(N)=N/c1nc(C)c2cc(C)c(C)cc2n1 | 11.6* | -8.2 | 0.7 | . | . | -1.4 | -6.4
CCCOc1ccccc1C1C(C(=O)OC)=CN(C(C)C)C=C1C(=O)OC | 18.0* | -8.2 | -1.7 | 29.1* | -12.4 | 2.8 | 4.9
CCOC(=O)c1cnc2c(c(C)nn2C)c1Oc1ccccc1F | 2.2 | 10.3 | -4.1 | . | . | . | .
Cc1ccc(NC(=O)CN2C(=O)C3CC=CCC3C2=O)cc1S(=O)(=O)N1CCOCC1 (stereo not drawn) | -3.0 | -0.3 | -18.2 | . | . | . | .
CCOC(=O)c1c[nH]n(-c2ccccc2)c1=O | 0.2 | -12.8 | -8.5 | . | . | . | .
CC(=O)Nc1ccc(C(=O)N/N=C/c2ccccc2OCc2ccccc2)cc1 | 18.6* | 3.5 | 0.9 | . | . | -1.5 | -4.2
Cc1ccc(OCC(O)CN2CC3(C)CC2CC(C)(C)C3)cc1 (stereo not drawn) | 2.6 | -9.8 | -1.4 | 0.6 | 9.4 | . | .
CSc1ccccc1NC(=O)Cc1ccccc1[N+](=O)[O-] | -0.6 | -4.7 | -16.6 | . | . | . | .
COC(=O)c1ccc2c(c1)C(=O)/C(=C/c1ccc(C)cc1)O2 | 12.7* | -23.0 | 6.7 | -0.6 | -5.9 | -0.5 | -1.8
O=S(=O)(c1ccc(-c2cn3ccccc3n2)cc1)N1CCOCC1 | 67.9* | -5.6 | . | -1.0 | -2.6 | -1.6 | 3.0
COc1ccc(S(=O)(=O)Nc2cccc(N(C)S(C)(=O)=O)c2)cc1Br | 11.4* | -7.9 | -12.4 | 0.3 | 0.8 | -1.2 | 9.4
O=C1CC(=O)N(CCc2ccccc2)C(=O)N1CCc1ccccc1 | 0.9 | -6.6 | . | -1.1 | -7.7 | . | .
O=C(Cc1n[nH]c(=O)[nH]c1=O)N/N=C/c1cccc(Cl)c1 | 1.3 | -6.7 | -7.2 | . | . | . | .
